Assay [1] addresses T1, Inhibitor of nuclear factor kappa-B kinase subunit epsilon (Homo sapiens) (UniProt Q14164).
T1 sequence (whole entry): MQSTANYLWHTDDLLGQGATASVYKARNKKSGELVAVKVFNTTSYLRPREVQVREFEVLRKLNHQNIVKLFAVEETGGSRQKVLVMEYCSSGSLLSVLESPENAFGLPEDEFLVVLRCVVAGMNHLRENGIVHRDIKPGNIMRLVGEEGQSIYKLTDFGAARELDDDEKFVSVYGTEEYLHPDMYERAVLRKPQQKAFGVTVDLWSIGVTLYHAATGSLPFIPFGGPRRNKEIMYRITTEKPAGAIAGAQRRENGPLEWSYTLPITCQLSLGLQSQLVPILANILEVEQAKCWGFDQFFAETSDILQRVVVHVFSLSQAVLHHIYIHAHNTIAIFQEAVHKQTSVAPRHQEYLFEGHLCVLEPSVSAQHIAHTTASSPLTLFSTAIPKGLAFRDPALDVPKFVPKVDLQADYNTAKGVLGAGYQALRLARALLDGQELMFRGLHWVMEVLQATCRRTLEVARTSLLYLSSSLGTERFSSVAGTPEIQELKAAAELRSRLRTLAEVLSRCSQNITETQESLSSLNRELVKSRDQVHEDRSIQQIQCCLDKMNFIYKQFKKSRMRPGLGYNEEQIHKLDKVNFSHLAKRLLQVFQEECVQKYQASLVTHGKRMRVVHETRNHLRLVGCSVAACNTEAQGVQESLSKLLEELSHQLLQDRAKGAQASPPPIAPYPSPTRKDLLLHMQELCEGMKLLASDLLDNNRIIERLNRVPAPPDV
Particulars: at 1 µM.

Assay [2] deals with T2, Serine/threonine-protein kinase Nek1 (Homo sapiens) (UniProt Q96PY6).
T2 sequence (whole entry): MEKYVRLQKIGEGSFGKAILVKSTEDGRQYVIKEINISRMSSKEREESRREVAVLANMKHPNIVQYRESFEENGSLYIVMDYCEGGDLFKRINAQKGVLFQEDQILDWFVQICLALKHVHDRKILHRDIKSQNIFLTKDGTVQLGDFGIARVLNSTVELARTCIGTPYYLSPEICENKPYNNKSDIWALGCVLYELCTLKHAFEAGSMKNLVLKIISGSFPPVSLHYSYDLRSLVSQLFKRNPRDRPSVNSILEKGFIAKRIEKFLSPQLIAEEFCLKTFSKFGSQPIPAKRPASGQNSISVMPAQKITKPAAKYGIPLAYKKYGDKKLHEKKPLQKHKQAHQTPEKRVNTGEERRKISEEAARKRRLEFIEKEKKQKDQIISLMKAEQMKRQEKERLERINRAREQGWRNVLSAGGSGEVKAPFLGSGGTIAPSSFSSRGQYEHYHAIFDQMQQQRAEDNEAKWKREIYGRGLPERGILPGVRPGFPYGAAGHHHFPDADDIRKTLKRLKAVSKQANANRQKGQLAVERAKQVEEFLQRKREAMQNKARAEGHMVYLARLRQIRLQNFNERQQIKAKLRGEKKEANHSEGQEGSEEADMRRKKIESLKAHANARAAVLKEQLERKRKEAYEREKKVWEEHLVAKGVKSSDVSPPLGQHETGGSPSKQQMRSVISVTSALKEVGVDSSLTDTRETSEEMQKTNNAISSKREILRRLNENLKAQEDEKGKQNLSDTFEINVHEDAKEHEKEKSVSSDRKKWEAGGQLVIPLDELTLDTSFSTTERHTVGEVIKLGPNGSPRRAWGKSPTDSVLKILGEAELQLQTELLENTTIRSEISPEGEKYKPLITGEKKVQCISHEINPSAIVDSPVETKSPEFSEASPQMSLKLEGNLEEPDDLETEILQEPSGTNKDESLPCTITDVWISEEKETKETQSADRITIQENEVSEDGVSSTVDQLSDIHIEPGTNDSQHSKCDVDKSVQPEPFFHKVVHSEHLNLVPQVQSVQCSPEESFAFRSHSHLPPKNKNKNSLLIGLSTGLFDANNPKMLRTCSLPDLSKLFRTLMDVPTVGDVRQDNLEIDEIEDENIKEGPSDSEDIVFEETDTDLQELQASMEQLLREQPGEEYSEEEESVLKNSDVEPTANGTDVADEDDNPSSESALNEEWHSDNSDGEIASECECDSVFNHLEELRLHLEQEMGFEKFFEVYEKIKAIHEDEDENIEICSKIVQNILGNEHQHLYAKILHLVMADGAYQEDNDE
The note with it: at 0.1 µM.

The target in assay [3] is T2, Serine/threonine-protein kinase Nek1 (Homo sapiens). The note with it: at 1 µM.
Assay [4] has as its target T3, Serine/threonine-protein kinase Nek2 (Homo sapiens) (UniProt P51955).
T3 sequence (whole entry): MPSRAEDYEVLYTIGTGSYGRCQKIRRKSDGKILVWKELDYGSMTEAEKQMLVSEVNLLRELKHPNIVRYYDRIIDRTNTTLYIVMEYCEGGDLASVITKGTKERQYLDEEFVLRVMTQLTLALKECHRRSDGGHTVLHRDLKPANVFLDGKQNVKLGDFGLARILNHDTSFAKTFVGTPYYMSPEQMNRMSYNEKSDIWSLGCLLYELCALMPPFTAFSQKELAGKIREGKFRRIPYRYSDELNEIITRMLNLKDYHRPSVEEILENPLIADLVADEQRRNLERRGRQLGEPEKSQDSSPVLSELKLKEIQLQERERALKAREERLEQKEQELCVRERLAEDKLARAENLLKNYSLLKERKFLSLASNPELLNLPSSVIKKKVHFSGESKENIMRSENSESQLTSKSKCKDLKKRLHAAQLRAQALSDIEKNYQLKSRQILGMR
The note with it: at 0.1 µM.

In assay [5] the target is T3, Serine/threonine-protein kinase Nek2 (Homo sapiens). The note with it: at 1 µM.
The target of assay [6] is Serine/threonine-protein kinase Nek6 (Homo sapiens) (UniProt Q9HC98). Particulars: at 0.1 µM.
For assay [7] the target is unchanged. The note with it: at 1 µM.
The target of assay [8] is Serine/threonine-protein kinase Nek7 (Homo sapiens) (UniProt Q8TDX7). Particulars: at 0.1 µM.
The target is the same in assay [9]. The note with it: at 1 µM.
For assay [10], the target named is T4, Serine/threonine-protein kinase Nek9 (Homo sapiens) (UniProt Q8TD19).
T4 sequence (whole entry): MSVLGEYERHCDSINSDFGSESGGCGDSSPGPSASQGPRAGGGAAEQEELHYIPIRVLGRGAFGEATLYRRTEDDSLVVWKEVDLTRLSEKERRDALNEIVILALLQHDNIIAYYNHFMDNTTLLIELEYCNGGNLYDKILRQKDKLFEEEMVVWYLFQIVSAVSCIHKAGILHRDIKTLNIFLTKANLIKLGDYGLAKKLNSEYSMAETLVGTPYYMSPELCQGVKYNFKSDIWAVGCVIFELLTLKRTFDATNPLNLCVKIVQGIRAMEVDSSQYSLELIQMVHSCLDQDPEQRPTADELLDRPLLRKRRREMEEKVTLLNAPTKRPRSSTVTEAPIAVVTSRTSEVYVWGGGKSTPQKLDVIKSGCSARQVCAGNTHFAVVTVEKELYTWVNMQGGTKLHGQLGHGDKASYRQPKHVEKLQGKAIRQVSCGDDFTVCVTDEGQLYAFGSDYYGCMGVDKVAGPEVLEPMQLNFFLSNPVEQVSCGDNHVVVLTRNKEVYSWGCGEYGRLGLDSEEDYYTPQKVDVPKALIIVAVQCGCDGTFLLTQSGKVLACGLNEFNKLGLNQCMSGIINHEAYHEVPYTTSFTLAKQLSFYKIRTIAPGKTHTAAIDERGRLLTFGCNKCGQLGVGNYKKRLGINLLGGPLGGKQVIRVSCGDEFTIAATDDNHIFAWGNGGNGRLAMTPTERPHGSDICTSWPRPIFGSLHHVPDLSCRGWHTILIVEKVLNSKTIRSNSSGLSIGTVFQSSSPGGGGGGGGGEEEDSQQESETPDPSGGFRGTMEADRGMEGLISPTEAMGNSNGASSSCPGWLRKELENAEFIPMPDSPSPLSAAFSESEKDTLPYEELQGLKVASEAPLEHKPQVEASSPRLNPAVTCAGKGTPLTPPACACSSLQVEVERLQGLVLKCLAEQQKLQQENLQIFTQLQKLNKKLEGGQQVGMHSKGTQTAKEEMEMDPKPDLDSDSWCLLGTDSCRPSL
Particulars: at 0.1 µM.

The target in assay [11] is T4, Serine/threonine-protein kinase Nek9 (Homo sapiens). The note with it: at 1 µM.
Assay [12] concerns the target Serine/threonine-protein kinase PLK1 (Homo sapiens) (UniProt P53350). The note with it: at 0.1 µM.
For assay [13] the target is unchanged. Particulars: at 1 µM.
In assay [14] the target is T5, Dual specificity protein kinase TTK (Homo sapiens) (UniProt P33981).
T5 sequence (whole entry): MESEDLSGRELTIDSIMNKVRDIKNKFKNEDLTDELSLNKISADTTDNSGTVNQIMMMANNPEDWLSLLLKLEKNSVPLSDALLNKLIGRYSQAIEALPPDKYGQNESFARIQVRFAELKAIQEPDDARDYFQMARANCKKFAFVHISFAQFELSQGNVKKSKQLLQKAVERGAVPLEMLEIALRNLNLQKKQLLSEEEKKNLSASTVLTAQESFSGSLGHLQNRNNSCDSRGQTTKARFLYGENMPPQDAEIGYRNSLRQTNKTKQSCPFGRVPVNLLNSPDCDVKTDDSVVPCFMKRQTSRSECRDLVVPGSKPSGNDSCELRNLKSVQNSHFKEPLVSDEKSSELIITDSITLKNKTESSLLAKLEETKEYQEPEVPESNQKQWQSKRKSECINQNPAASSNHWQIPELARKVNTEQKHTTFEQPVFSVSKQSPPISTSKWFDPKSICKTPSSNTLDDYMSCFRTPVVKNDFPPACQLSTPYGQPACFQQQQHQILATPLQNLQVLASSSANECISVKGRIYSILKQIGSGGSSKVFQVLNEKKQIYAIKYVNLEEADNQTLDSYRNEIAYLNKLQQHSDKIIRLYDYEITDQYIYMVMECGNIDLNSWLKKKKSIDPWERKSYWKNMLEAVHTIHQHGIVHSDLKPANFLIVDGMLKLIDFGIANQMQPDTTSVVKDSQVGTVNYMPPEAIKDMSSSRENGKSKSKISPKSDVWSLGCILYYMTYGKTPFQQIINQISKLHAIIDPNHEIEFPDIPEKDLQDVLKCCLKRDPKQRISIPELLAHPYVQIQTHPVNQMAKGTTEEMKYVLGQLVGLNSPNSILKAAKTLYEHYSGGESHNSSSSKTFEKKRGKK
The note with it: at 0.1 µM.

In assay [15] the test system is T6, Receptor-type tyrosine-protein kinase FLT3 (Homo sapiens), P36888 [D835Y].
T6 sequence (whole entry): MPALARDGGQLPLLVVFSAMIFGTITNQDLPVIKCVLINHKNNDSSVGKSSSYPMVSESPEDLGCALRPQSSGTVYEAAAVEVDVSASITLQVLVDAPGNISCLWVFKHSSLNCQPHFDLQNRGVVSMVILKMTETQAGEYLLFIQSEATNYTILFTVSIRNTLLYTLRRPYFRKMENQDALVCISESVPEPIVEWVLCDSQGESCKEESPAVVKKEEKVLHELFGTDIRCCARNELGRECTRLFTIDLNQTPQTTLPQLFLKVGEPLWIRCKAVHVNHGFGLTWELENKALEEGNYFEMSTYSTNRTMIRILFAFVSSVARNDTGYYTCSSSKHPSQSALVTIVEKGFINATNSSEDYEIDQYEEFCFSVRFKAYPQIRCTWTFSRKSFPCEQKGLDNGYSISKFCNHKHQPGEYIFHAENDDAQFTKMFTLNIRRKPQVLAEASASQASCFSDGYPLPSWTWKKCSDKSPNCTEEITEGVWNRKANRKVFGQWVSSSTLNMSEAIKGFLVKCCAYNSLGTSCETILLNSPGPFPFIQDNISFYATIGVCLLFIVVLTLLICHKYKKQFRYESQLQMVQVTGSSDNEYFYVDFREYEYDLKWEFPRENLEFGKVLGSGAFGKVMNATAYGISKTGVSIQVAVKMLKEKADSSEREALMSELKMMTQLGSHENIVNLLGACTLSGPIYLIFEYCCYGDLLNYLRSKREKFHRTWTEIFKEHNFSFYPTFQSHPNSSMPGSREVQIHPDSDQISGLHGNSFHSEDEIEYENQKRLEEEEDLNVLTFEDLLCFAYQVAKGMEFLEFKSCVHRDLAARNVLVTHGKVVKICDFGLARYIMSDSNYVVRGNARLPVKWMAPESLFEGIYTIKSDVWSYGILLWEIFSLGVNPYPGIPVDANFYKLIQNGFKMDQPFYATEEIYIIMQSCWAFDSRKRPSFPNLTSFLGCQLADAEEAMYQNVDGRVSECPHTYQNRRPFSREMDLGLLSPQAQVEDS
Particulars: at 1 µM.

In assay [16] the target is Vascular endothelial growth factor receptor 3 (Homo sapiens) (UniProt P35916). The note with it: at 0.1 µM.
The target is the same in assay [17]. Particulars: at 1 µM.
Assay [18] deals with Macrophage colony-stimulating factor 1 receptor (Homo sapiens) (UniProt P07333). The note with it: at 0.1 µM.
Assay [19] has the same target. Particulars: at 1 µM.
Assay [20] has as its target Tyrosine-protein kinase Fyn (Homo sapiens) (UniProt P06241). The note with it: at 0.1 µM.

A word on the inhibition: it is the relative decrease from the control value, in per cent.

Chain of Serine/threonine-protein kinase PLK1 (Homo sapiens) (P53350 whole entry): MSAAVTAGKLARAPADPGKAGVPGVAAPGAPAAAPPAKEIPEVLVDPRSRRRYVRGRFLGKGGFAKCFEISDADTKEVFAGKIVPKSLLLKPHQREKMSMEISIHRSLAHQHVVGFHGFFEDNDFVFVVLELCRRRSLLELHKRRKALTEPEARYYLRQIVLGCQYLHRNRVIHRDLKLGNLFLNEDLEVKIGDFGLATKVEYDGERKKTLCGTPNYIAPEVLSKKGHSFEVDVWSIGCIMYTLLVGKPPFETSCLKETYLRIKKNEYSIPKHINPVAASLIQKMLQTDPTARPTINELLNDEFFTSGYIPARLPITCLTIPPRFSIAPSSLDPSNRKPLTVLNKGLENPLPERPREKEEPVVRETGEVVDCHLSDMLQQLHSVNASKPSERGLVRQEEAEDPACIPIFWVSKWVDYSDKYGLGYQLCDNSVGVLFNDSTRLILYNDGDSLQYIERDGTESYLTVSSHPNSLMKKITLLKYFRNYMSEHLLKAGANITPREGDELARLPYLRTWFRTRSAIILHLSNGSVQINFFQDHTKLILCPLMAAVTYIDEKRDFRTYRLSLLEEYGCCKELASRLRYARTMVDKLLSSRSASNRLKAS
Chain of Serine/threonine-protein kinase Nek6 (Homo sapiens) (Q9HC98 whole entry): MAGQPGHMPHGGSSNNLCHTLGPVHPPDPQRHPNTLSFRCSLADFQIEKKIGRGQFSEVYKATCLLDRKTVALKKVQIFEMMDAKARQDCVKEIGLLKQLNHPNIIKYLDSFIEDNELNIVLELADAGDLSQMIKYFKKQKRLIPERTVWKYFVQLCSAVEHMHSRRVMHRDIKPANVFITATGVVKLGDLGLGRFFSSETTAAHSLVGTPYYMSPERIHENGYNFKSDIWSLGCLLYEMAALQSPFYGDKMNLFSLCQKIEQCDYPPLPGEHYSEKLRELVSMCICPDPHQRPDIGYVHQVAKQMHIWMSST
Chain of Vascular endothelial growth factor receptor 3 (Homo sapiens) (P35916 whole entry): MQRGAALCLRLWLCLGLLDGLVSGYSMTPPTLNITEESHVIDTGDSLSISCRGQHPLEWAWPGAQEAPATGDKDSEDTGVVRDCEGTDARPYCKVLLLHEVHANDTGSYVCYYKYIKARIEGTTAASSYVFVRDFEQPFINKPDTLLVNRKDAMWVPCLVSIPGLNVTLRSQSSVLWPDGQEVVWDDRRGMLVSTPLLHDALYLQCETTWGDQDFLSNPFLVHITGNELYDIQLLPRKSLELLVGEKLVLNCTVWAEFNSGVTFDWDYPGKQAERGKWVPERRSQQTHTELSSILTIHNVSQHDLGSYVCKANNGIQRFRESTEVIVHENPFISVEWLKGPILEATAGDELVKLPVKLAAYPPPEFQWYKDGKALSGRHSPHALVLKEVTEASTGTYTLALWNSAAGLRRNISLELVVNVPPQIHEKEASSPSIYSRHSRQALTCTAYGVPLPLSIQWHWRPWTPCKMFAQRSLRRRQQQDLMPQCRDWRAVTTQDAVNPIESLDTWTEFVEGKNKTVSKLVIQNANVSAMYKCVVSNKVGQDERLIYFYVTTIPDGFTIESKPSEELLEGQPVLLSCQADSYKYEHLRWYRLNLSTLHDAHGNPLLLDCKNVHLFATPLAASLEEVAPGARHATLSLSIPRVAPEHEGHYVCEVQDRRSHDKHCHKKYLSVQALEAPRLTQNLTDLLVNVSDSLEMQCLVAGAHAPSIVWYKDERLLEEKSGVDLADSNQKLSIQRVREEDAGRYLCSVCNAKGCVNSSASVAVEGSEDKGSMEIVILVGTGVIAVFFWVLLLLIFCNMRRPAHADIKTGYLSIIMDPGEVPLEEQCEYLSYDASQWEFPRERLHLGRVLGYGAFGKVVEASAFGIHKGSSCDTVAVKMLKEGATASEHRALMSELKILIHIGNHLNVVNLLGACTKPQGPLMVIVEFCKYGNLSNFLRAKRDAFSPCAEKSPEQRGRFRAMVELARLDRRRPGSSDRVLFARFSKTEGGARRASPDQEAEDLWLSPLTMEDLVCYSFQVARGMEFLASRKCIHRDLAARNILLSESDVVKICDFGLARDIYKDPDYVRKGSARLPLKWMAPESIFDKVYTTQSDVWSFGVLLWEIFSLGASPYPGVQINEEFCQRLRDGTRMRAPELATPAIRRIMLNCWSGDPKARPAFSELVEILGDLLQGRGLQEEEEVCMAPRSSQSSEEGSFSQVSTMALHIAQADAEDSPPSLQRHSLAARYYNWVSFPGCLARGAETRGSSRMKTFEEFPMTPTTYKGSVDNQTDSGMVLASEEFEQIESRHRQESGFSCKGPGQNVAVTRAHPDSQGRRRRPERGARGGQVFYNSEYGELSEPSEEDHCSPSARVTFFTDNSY
Chain of Macrophage colony-stimulating factor 1 receptor (Homo sapiens) (P07333 whole entry): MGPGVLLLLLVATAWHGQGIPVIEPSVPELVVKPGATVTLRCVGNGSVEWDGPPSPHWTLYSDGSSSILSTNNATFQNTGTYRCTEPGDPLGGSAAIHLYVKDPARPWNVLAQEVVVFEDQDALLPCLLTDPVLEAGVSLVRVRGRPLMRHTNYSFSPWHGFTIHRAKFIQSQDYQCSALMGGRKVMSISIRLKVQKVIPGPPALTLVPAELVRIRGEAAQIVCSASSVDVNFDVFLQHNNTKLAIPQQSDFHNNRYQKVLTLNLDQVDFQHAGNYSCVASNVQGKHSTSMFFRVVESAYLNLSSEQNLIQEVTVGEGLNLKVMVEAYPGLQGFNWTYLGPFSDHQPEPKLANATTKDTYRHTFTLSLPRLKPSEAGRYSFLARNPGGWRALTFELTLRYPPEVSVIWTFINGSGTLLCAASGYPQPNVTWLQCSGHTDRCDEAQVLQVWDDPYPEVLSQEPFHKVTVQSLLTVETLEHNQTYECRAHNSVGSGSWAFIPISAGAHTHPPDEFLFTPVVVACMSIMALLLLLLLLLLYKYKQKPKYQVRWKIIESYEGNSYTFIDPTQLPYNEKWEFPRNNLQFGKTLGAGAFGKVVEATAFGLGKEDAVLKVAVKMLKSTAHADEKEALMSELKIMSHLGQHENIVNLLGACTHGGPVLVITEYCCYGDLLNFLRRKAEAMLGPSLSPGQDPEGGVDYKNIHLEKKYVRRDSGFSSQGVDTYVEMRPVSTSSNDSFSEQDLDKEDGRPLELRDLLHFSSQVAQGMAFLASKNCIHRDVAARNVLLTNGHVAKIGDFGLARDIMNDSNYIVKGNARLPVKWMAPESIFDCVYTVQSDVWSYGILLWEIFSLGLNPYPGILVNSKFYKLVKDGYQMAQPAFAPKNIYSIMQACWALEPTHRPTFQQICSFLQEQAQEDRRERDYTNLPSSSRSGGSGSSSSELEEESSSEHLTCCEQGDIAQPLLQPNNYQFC
Chain of Serine/threonine-protein kinase Nek7 (Homo sapiens) (Q8TDX7 whole entry, looked up): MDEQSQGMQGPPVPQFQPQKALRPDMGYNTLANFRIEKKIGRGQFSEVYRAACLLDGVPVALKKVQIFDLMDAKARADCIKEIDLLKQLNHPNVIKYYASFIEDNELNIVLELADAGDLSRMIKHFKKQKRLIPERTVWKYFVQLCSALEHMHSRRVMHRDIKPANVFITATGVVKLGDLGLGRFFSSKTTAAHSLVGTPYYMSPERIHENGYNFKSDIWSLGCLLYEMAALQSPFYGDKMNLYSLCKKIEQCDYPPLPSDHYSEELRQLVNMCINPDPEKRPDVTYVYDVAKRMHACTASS
Chain of Tyrosine-protein kinase Fyn (Homo sapiens) (P06241 2-537 limits assumed): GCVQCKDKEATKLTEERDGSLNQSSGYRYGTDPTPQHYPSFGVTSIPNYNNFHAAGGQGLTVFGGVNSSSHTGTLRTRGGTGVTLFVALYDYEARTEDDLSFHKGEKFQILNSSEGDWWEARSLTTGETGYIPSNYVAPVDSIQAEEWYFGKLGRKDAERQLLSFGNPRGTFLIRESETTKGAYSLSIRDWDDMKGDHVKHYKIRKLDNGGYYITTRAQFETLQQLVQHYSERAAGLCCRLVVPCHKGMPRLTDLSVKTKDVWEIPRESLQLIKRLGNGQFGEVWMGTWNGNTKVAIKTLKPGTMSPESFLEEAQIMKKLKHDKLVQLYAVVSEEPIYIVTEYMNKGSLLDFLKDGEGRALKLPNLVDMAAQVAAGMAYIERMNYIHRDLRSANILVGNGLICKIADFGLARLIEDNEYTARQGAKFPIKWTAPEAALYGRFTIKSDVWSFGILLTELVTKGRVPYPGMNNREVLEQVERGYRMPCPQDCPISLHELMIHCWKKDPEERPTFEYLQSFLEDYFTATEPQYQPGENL

Consider `COc1ccc2cc(-c3c(-c4ccncc4)nc(-c4ccc(S(C)(=O)=O)cc4C)n3C)ccc2c1`, for which the inhibition in assay [1] stood at 7.25%; in [2], 3.37%; in assay [3] it was 4.4%; in assay [4] it was 5.82%; in [5], 4.5%; in [6], 0.49%. Besides, the inhibition in assay [7] is 4.51%; in assay [8] it was 5.77%; in assay [9] it was 4.57%; in [10] it was 6.52%; in [11], 18.2%; in [12] it was 4.66%. Besides, the inhibition was 4.49% in assay [13]; 11.5% in assay [14]; -2.55% in assay [15]; 4.4% in assay [16]; 10.1% in assay [17]; 0.81% in assay [18]. Besides, the inhibition in assay [19] was -1.08%; in assay [20] it was 1.95%.

Consider `CS(=O)(=O)CCNCc1cc(-c2cc3c(Nc4ccc(OCc5cccc(F)c5)c(Cl)c4)ncnc3s2)cs1`, for which the inhibition was found to be 4.64% in assay [1]; 3.08% in assay [2]; 5.81% in [3]; 6.26% in assay [4]; 6.31% in [5]; 1.2% in [6]. The inhibition in assay [7] worked out at 3.03%; in [8], 4.02%; in [9] it was 8.5%; in [10] it was 9.93%; in [11] it was 8.5%; in assay [12], 6.1%. In addition, the inhibition is 8.12% in assay [13]; 9.23% in assay [14]; 5.05% in assay [15]; 1.58% in assay [16]; -1.31% in assay [17]; 7.21% in [18]. In addition, the inhibition in assay [19] stood at 7.82%; in assay [20], 0.55%.

Values taken from ChEMBL document CHEMBL1961873, “Compounds: GSK PKIS; Assays: Nanosyn kinase panel” (2012).
